According to PubChem BioAssay (Tox21):
Results filed as inconclusive are left out. A number with no mark means an inactive call. Calls follow the shape of the full dose curve.

Target: Thyrotropin receptor (Homo sapiens) (UniProt P16473)
Experiment: qHTS assay to identify small molecule agonists of the thyroid stimulating hormone receptor (TSHR) signaling pathway (AID 1224843); also: nearly all actives have a fitted effect of over 45% in size
Conditions: TSHR-HEK293 cells, cAMP HTRF, agonist mode, 30 min; series mostly up to 92.4 µM; activation: at the top concentration
Outline: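 Agonist activity read as cAMP rise via d2/cryptate HTRF competition, 1 h room-temperature detection, in HEK293 cells expressing TSHR. Fifteen-point titrations, each run in triplicate, with a 30 min room-temperature incubation beforehand.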
% is scaled to controls: 0 for no effect and ±100 for the full control effect.

Sequence of Thyrotropin receptor (Homo sapiens) (P16473 whole entry, looked up): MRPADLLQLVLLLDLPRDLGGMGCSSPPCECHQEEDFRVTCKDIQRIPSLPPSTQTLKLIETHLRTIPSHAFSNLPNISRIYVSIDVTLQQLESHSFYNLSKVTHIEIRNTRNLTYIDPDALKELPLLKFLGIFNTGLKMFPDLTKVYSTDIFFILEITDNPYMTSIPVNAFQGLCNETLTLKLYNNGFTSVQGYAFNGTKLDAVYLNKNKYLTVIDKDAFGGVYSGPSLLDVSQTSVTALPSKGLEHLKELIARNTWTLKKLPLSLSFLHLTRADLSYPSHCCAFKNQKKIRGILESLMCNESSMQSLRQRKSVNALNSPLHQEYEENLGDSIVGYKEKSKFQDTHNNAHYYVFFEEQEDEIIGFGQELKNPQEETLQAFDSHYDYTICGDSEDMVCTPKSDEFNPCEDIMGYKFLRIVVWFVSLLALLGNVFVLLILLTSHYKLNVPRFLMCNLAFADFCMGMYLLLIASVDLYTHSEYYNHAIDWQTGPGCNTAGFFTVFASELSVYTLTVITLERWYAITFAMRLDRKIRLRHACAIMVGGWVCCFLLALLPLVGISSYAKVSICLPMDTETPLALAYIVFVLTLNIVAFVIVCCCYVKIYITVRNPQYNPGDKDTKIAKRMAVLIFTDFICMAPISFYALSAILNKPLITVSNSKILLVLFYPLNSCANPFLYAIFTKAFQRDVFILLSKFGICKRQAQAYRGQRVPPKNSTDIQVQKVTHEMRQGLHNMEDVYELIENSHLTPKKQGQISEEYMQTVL

Compound	activation
CC1=CC(=O)CCC1	1.68%
NC(CS)C(=O)O (configuration not stated)	0.558% [at 42.5 µM]
CCc1cc(S(=O)(=O)O)c2cc(C(C)C)cccc1-2	-4.59% [at 42.5 µM]
CCCCCCCCN(C)CCCCCCCC	18.5%
CCCOc1ccccc1-c1nc2n[nH]nc2c(=O)[nH]1	0.264% [at 42.5 µM]
CC(C)c1ccc2oc3nc(N)c(C(=O)O)cc3c(=O)c2c1	1.93% [at 42.5 µM]
CN(C)CCn1nnnc1SCC1=C(C(=O)O)N2C(=O)[C@@H](NC(=O)Cc3csc(N)n3)[C@H]2SC1	-0.997% [at 42.5 µM]
NS(=O)(=O)c1cc2c(cc1C(F)(F)F)NC(Cc1ccccc1)NS2(=O)=O (configuration not stated)	6.25% [at 42.5 µM]
COc1ccc(NC(C)=O)cc1	6.94%
Cc1c(F)cc2c(=O)c(C(=O)O)cn3c2c1CCC3C (configuration not stated)	-0.44% [at 42.5 µM]
CCCCCCC(CCCCCCCCCCC(=O)OCC(COC(C)=O)OC(C)=O)OC(C)=O (configuration not stated)	-3.47% [at 42.5 µM]
CCN(CC)S(=O)(=O)c1ccc(C(=O)O)cc1	2.11% [at 42.5 µM]
C=C(C)C(=O)OCCCCCCCCCCCCCCCCCC	-1.44% [at 19 µM]
Nc1cc(N)cc(C(=O)O)c1	-9.39%
CC(C)CCCC(C)NCCC(C)C (configuration not stated)	-0.0247% [at 42.5 µM]
CCCCC1CCCCC(=O)O1 (configuration not stated)	-6.47%
O=C1OC(=O)c2cc([N+](=O)[O-])ccc21	0.619%
CNc1ncnc2nc[nH]c12	-0.772%
CCCCC=O	7.5%

Compound	activation
N#CC1(O)CCCCC1	5.05%
COC(=O)c1ccc(C(=O)OC)c(C(=O)OC)c1	-5.13%
CC(C)c1cccc(O)c1	2.47%
Nc1nc2c(ncn2CCC(CO)CO)c(=O)[nH]1	0.716% [at 42.5 µM]
CC(C)(C)OC(=O)N1C[C@@H](F)C[C@H]1C(=O)O	-19.4%
COc1ccc(COC=O)cc1	0.869%
CC(C)(C)C(=O)/C=C/c1ccc(Cl)cc1	-3.82%
Nc1ccc2cc(S(=O)(=O)O)ccc2c1	-1.05%
C[C@H]1O[C@@H](n2cc(F)c(=O)[nH]c2=O)[C@H](O)[C@@H]1O	-1.35% [at 42.5 µM]
O=C(O)CCNC(=O)c1ccc(N=Nc2ccc(O)c(C(=O)O)c2)cc1	-8.41% [at 42.5 µM]
CCCC(=O)O[C@]1(C(=O)CCl)[C@@H](C)C[C@H]2[C@@H]3CCC4=CC(=O)C=C[C@]4(C)[C@@]3(F)C(=O)C[C@@]21C	-24% [at 42.5 µM]
CCN1CCN(c2cc3c(cc2F)c(=O)c(C(=O)O)cn3C2CC2)CC1	-2.79% [at 42.5 µM]
CC1(C)SC(C)(C)SC(C)(C)S1	-0.0404%
CC1=CC(C)C(C=O)C(C)C1 (configuration not stated)	-0.361%
CN(C)CCOC(c1ccc(Cl)cc1)c1ccccn1 (configuration not stated)	-1.6% [at 42.5 µM]
COc1ccc(N=[N+]([O-])c2ccc(OC)cc2)cc1	-28.5%
CCCC(C)CO (configuration not stated)	-5.27%
CC(C)COC(=O)C(C)C	1.47%
